# In ChEMBL document CHEMBL2218924, “A broad activity screen in support of a chemogenomic map for kinase signalling research and drug discovery” (Biochem J, 2013):
# Legend:
# [1] = biological target: Tyrosine-protein kinase SYK (Homo sapiens) (UniProt P43405); conditions: at 10 µM
# [2] = biological target: T1, Mitogen-activated protein kinase kinase kinase 7 (Homo sapiens) (UniProt O43318); conditions: at 1 µM
# T1 sequence (whole entry): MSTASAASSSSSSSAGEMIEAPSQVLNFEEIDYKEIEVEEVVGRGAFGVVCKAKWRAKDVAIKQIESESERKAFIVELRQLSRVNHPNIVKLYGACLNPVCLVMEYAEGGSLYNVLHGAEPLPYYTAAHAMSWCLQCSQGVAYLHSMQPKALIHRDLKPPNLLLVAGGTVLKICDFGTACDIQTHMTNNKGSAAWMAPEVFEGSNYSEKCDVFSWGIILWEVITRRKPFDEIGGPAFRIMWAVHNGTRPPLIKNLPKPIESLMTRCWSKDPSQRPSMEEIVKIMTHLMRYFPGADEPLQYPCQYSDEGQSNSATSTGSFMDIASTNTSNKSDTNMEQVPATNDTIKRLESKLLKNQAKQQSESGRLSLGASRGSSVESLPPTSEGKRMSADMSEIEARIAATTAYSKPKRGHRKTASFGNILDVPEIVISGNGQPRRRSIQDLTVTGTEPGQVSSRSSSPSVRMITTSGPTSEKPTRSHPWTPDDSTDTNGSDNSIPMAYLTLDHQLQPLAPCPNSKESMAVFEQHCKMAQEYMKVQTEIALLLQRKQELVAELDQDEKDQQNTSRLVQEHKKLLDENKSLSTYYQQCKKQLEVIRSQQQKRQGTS
# [3] = biological target: T1, Mitogen-activated protein kinase kinase kinase 7 (Homo sapiens); conditions: at 10 µM
# [4] = biological target: T2, Serine/threonine-protein kinase TAO1 (Homo sapiens) (UniProt Q7L7X3); conditions: at 1 µM
# T2 sequence (whole entry): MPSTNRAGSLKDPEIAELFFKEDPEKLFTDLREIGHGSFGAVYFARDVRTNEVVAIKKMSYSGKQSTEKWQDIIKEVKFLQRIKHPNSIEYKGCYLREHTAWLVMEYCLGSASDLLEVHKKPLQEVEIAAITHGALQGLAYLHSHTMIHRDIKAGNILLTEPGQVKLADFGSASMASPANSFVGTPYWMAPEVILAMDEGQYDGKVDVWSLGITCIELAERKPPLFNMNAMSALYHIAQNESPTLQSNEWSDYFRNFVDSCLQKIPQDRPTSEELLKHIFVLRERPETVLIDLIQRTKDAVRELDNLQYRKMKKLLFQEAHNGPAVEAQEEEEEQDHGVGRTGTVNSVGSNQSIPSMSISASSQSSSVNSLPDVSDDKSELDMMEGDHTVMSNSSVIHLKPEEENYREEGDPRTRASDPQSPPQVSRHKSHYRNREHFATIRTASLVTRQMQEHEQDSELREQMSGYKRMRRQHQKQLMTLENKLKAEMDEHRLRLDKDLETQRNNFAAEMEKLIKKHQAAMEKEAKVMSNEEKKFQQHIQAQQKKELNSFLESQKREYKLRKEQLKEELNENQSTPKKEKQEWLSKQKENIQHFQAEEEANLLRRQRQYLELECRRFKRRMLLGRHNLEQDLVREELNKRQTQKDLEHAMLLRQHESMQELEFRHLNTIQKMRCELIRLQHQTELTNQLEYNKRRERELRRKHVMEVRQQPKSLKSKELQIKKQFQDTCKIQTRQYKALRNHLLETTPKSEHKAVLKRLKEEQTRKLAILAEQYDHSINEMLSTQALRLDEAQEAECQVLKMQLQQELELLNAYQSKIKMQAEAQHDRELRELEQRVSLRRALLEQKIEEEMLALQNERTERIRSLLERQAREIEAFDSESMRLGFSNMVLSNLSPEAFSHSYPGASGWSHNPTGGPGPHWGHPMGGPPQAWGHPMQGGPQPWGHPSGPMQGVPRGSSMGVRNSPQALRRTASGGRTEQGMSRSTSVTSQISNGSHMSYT
# [5] = biological target: T2, Serine/threonine-protein kinase TAO1 (Homo sapiens); conditions: at 10 µM
# [6] = biological target: T3, Serine/threonine-protein kinase TAO2 (Homo sapiens) (UniProt Q9UL54); conditions: at 1 µM
# T3 sequence (whole entry): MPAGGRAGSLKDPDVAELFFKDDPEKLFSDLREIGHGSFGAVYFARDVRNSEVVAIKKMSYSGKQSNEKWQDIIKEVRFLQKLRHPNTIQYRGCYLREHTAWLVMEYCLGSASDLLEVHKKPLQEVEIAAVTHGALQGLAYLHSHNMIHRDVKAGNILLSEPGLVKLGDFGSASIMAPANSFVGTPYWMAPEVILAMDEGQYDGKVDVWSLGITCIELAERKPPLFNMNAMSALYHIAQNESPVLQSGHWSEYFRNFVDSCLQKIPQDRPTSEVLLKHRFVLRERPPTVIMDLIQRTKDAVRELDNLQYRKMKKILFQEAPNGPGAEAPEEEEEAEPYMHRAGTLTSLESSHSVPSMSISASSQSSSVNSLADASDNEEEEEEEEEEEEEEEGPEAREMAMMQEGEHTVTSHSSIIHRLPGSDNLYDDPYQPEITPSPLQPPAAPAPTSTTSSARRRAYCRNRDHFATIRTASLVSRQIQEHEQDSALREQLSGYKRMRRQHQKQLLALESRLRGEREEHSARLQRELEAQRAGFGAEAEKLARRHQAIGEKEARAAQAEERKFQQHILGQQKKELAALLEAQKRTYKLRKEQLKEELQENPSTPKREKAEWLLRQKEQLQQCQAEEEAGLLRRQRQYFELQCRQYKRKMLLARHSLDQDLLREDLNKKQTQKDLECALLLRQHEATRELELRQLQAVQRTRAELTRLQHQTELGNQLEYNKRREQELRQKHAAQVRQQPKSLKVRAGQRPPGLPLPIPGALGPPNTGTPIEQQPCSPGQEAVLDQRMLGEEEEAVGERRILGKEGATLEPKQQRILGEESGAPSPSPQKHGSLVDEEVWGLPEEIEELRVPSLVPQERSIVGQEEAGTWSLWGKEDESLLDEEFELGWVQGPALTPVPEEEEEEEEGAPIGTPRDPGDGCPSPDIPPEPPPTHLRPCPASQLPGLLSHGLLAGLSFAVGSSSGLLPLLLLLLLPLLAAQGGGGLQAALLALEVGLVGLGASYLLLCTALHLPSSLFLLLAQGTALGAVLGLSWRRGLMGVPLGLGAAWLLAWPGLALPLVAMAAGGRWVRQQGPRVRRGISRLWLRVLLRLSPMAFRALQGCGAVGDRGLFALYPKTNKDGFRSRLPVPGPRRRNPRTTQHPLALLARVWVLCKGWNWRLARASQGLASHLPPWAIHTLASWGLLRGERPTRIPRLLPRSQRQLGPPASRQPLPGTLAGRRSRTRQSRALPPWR
# [7] = biological target: T3, Serine/threonine-protein kinase TAO2 (Homo sapiens); conditions: at 10 µM
# [8] = biological target: T4, Serine/threonine-protein kinase TAO3 (Homo sapiens) (UniProt Q9H2K8); conditions: at 1 µM
# T4 sequence (whole entry): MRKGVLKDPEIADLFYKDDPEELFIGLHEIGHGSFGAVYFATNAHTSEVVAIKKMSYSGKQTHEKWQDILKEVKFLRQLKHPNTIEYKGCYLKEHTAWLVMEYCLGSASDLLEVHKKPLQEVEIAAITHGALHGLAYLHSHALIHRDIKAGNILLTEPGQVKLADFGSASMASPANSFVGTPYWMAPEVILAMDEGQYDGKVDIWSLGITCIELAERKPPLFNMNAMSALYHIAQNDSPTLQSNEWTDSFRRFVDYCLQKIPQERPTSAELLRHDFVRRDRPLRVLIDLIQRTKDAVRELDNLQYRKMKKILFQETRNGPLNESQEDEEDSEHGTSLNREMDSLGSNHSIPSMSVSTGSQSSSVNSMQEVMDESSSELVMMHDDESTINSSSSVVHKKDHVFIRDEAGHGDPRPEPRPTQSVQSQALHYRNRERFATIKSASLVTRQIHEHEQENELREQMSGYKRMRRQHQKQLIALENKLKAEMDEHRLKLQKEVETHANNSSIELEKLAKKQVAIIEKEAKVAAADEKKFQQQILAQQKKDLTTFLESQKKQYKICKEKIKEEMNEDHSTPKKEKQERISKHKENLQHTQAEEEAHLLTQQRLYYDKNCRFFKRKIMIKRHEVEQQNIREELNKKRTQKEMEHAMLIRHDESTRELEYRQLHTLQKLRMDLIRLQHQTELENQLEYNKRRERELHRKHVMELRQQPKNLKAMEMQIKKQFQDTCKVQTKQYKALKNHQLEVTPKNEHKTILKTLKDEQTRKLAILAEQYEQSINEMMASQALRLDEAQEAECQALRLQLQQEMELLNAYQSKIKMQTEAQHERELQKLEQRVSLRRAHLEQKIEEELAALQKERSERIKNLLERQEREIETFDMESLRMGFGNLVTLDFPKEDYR
# [9] = biological target: T4, Serine/threonine-protein kinase TAO3 (Homo sapiens); conditions: at 10 µM
# [10] = biological target: T5, Serine/threonine-protein kinase TBK1 (Homo sapiens) (UniProt Q9UHD2); conditions: at 1 µM
# T5 sequence (whole entry): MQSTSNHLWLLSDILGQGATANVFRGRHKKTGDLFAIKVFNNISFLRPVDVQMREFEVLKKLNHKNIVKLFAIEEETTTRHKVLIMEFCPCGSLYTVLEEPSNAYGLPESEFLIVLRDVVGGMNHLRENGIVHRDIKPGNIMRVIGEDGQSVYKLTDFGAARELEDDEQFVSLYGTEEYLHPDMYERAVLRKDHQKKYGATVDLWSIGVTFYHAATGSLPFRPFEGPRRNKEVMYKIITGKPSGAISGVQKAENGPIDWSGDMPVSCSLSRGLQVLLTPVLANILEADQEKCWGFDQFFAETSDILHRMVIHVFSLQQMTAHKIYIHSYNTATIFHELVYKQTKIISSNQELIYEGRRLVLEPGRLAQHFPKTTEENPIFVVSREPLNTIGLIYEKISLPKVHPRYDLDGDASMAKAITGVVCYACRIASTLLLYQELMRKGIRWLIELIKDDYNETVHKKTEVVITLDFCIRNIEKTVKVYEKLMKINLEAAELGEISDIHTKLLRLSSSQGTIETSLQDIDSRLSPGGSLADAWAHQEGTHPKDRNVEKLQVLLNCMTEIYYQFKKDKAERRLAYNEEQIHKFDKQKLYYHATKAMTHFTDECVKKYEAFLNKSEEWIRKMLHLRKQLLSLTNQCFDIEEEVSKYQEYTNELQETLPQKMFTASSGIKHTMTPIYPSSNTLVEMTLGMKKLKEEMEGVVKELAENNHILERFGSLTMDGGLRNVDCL
compound,measurement,setting,value
NC(=O)c1ccc2[nH]c(-c3ccc(Oc4ccc(Cl)cc4)cc3)nc2c1,residual activity,[1],96%
same,residual activity,[2],92%
same,residual activity,[3],81%
same,residual activity,[4],89%
same,residual activity,[5],72%
same,residual activity,[6],88%
same,residual activity,[7],99%
same,residual activity,[8],98%
same,residual activity,[9],79%
same,residual activity,[10],67%
